# From PubChem BioAssay (EPA / NIEHS)
# Values joined by “and” are separate entries in the source; they are usually repeats but may differ in a detail not shown here. Equal entries are not always repeated. Inconclusive results are not listed. Some structures have more than one record in an assay (separate samples or runs), and their calls can disagree. Active and inactive are the calls of the source. The calls were made as follows: active = hit-call score of the fitted dose curve at least 0.9, where 1 is the maximum; inconclusive = response in the unintended direction; inactive = score below 0.9.
# What was measured:
# [1] = ATG_XTT_Cytotoxicity: Cytotoxicity Assessment in the Attagene TRANS-FACTORIAL HepG2 Assay (AID 2283584);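 as to AC50: cells exposed to compound for 24 h before reading; active means loss of viability signal versus DMSO baseline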
# Method in brief: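 XTT readout of cell number in transfected HepG2 cells, 24 h post-dosing; DMSO serves as negative control and baseline, with activity taken as loss of viability signal.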
# [2] = TOX21_p53_BLA_p2_viability: Viability Assessment in the Tox21 HCT-116 p53 Agonism Beta-lactamase Assay, Phase 2 (AID 2283591);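 also: compound exposure lasted 16 h at 37 °C; actives lower the ATP signal meaning cytotoxicity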
# Method in brief: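 HCT116 p53-bla cells, 4000/well, dosed after 5 h plating (217-fold dilution of DMSO stocks) and incubated 16 h at 37C. Viability taken as cellular ATP by CellTiter-Glo luminescence after 30 min RT; signal loss marks cytotoxicity.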
compound,measurement,setting,value
C[C@]12CC[C@@H]3c4ccc(O)cc4CC[C@H]3[C@@H]1CC[C@@H]2OC(=O)CCC1CCCC1,outcome,[1],inactive
same,outcome,[2],inactive
CCCCCCCCCCCC[N+](C)(C)CCCCCCCCCCCC,AC50,[1],62.4 µM (active)
same,AC50,[2],23.5 µM (active)
CCN(CCC#N)c1ccccc1,outcome,[1],inactive
CC(C)(C)c1ccc(O)c(O)c1,outcome,[1],inactive
same,outcome,[2],inactive
C=CC(=C)CC/C=C(\C)CCC=C(C)C,outcome,[1],inactive
CCCCCCCCCC=CCC1CC(=O)OC1=O (centres undefined),outcome,[1],inactive
same,outcome,[2],inactive
CC(C)(C)C1CCCCC1O (centres undefined),outcome,[1],inactive
same,outcome,[2],inactive
CC1CNCC(C)O1 (centres undefined),outcome,[1],inactive
O=S(=O)(O)c1ccc2cc(O)ccc2c1,outcome,[1],inactive
same,outcome,[2],inactive
O=C(NO)c1ccccc1,outcome,[1],inactive
same,outcome,[2],inactive
CC(O)COc1ccccc1 (centres undefined),outcome,[1],inactive
same,outcome,[2],inactive
CC(C)(O)C(=O)c1ccccc1,outcome,[1],inactive
same,outcome,[2],inactive
Oc1c(Cl)ccc(Cl)c1Cl,outcome,[1],inactive
same,outcome,[2],inactive
CCc1cccc(CC)c1NC(=O)C(=O)O,outcome,[1],inactive
Nc1ccc(O)c(C(=O)O)c1,outcome,[1],inactive
same,outcome,[2],inactive
CCC(C)c1nccnc1OC (centres undefined),outcome,[1],inactive
NNc1nc(-c2ccc([N+](=O)[O-])cc2)cs1,outcome,[1],inactive
same,outcome,[2],inactive
CC(=O)Nc1ccc(S(N)(=O)=O)cc1,outcome,[1],inactive
same,outcome,[2],inactive
CCCCCCOC(=O)c1ccc(O)cc1,AC50,[1],149 µM (active)
same,outcome,[2],inactive
COC(=O)CC(C(C)=O)C(=O)OC (centres undefined),outcome,[1],inactive
same,outcome,[2],inactive
CCCCCCCCCCCCOC(=O)c1cc(O)c(O)c(O)c1,AC50,[2],21.7 µM (active) and 28.2 µM (active)
O=C1OC2(c3ccccc31)c1cc(I)c(O)c(I)c1Oc1c2cc(I)c(O)c1I,outcome,[1],inactive
same,outcome,[2],inactive
CCCCCCCCCCCCCCCC(=O)OC,outcome,[1],inactive
same,outcome,[2],inactive
CCCCCCCCCCCC(=O)NCCCN(C)C,outcome,[1],inactive
same,AC50,[2],44.2 µM (active)
CC(C)C=O,outcome,[1],inactive
same,outcome,[2],inactive
CN(C)c1ccc(C(=C2C=CC(=[N+](C)C)C=C2)c2ccccc2)cc1,AC50,[1],10.1 µM (active) and 7.71 µM (active)
same,AC50,[2],1.83 µM (active)
same,outcome,[2],inactive
CCN(CC)CC,outcome,[1],inactive
same,outcome,[2],inactive
CC=O,outcome,[1],inactive
same,AC50,[2],46.2 µM (active)
CC1=NN(c2ccccc2)C(=O)C1,outcome,[2],inactive
Oc1c(Cl)cc(Cl)cc1Sc1cc(Cl)cc(Cl)c1O,AC50,[1],41.5 µM (active)
same,AC50,[2],43.1 µM (active) and 23.4 µM (active) and 76.2 µM (active)
same,outcome,[2],inactive
C=CC(C)(CCC=C(C)C)OC(C)=O (centres undefined),outcome,[2],inactive
Cc1ccc(C)c(S(=O)(=O)O)c1,outcome,[1],inactive
same,outcome,[2],inactive
CCCCCCCCC1CCC(=O)O1 (centres undefined),outcome,[1],inactive
same,outcome,[2],inactive
Cc1cc(=O)oc2cc(O)ccc12,outcome,[1],inactive
same,outcome,[2],inactive
Cc1cc(C(C)(C)C)c(O)c(C(C)(C)C)c1,outcome,[2],inactive
O=C(Nc1cccc([N+](=O)[O-])c1)c1cc2ccccc2cc1O,outcome,[1],inactive
same,outcome,[2],inactive
CNNCc1ccc(C(=O)NC(C)C)cc1,outcome,[1],inactive
same,outcome,[2],inactive
CCCCCCCCCCCCCC[n+]1ccccc1,AC50,[1],28.3 µM (active)
same,outcome,[2],inactive
O=C1OC(=O)c2cc(-c3ccc4c(c3)C(=O)OC4=O)ccc21,outcome,[1],inactive
same,outcome,[2],inactive
NCCN,outcome,[1],inactive
same,outcome,[2],inactive
CC(C)(C)c1ccc(CCC=O)cc1,outcome,[1],inactive
same,outcome,[2],inactive
CCOCCOCC,outcome,[2],inactive
O=C(c1cc(O)c(O)c(O)c1)c1ccc(O)c(O)c1O,outcome,[2],inactive
CC1=CC(=O)c2ccccc2C1=O,outcome,[1],inactive
same,AC50,[2],51.1 µM (active)
same,outcome,[2],inactive
CCCCCCCCCCCCCCCCCC[N+](C)(C)Cc1ccccc1,AC50,[1],29 µM (active)
same,AC50,[2],41.1 µM (active)
Nc1cc(Cl)c(-c2cc(Cl)c(N)cc2Cl)cc1Cl,outcome,[1],inactive
same,AC50,[2],31.3 µM (active) and 40.9 µM (active)
